Assay results taken from PubChem BioAssay (EPA / NIEHS).
Active and inactive are the calls of the source. The calls were made as follows: active = hit-call score of the fitted dose curve at least 0.9, where 1 is the maximum; inactive = score below 0.9.

How the values were obtained:
[1] = read-out: TIMP metallopeptidase inhibitor 2 (TIMP2), TIMP2 (gene 7077); assay: BSK_KF3CT_TIMP2: BioMAP Diversity Plus: KF3CT Assay for TIMP metallopeptidase inhibitor 2 (TIMP2) Biomarker Activity (AID 2283071); settings: primary human keratinocytes with fibroblasts; actives raise or lower the signal
Procedure, shortened: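 Co-culture of human primary keratinocytes and foreskin fibroblasts, measured 24 h after chemical dosing. TIMP-2 quantified by ELISA and fitted in both directions relative to DMSO. Cytotoxicity checked in parallel cultures by SRB total-protein staining.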

[2] = read-out: Transforming growth factor beta 1 (TGFb1), TGFB1 (gene 7040); assay: BSK_KF3CT_TGFb1: BioMAP Diversity Plus: KF3CT Assay for Transforming growth factor beta 1 (TGFb1) Biomarker Activity (AID 2283072); settings: primary human keratinocytes with fibroblasts; actives raise or lower the signal
Procedure, shortened: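 Human keratinocyte/foreskin fibroblast co-culture; TGF-b1 measured by ELISA 24 h after dosing, fitted bidirectionally versus DMSO. Cytotoxicity checked in parallel cultures by total protein (SRB staining, 560 nm).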

[3] = read-out: C-C motif chemokine 2 (Homo sapiens) (UniProt P13500); assay: BSK_KF3CT_MCP1: BioMAP Diversity Plus: KF3CT Assay for Monocyte Chemoattractant Protein 1 (MCP1/CCL2) Biomarker Activity (AID 2283073); settings: primary human keratinocytes with fibroblasts; actives raise or lower the signal
Procedure, shortened: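 Human keratinocyte–foreskin fibroblast co-culture; MCP-1 measured by ELISA 24 h after dosing. Bidirectional fit vs DMSO; cytotoxicity tracked by SRB total protein in parallel cultures.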

[4] = read-out: Matrix Metallopeptidase 9 (MMP9), MMP9 (gene 4318); assay: BSK_KF3CT_MMP9: BioMAP Diversity Plus: KF3CT Assay for Matrix Metallopeptidase 9 (MMP9) Biomarker Activity (AID 2283074); settings: primary human keratinocytes with fibroblasts; actives raise or lower the signal;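 as to AC50: MMP9 protein level quantified by ELISA in the co-culture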
Procedure, shortened: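 Human keratinocyte and foreskin fibroblast co-culture exposed to chemicals for 24 h; MMP9 biomarker measured by ELISA, bidirectional fitting relative to DMSO; cytotoxicity tracked by SRB total protein staining in parallel cultures.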

[5] = read-out: urokinase plasminogen activator (uPA), PLAU (gene 5328); assay: BSK_KF3CT_uPA: BioMAP Diversity Plus: KF3CT Assay for urokinase plasminogen activator (uPA) Biomarker Activity (AID 2283075); settings: primary human keratinocytes with fibroblasts; actives raise or lower the signal
Procedure, shortened: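 Primary human keratinocyte/foreskin fibroblast co-culture exposed to chemical; uPA measured by ELISA at 24 h. Bidirectional fit versus DMSO, with parallel SRB total-protein staining for cytotoxicity.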

CD40, CD40 (gene 958) [6] = assay: BSK_LPS_CD40: BioMAP Diversity Plus: LPS Assay for CD40 Biomarker Activity (AID 2283076); settings: primary human HUVEC with PBMC; actives raise or lower the signal
Procedure, shortened: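 HUVEC plus PBMC co-culture stimulated with LPS; CD40 quantified by ELISA 24 h after compound dosing. Fitting was bidirectional relative to DMSO. SRB staining of parallel cultures flagged overt cytotoxicity.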

[7] = read-out: E-selectin (Homo sapiens) (UniProt P16581); assay: BSK_LPS_Eselectin: BioMAP Diversity Plus: LPS Assay for Eselectin Biomarker Activity (AID 2283077); settings: primary human HUVEC with PBMC; actives raise or lower the signal
Procedure, shortened: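 Human umbilical vein endothelial cells co-cultured with PBMC under LPS stimulation; cell-surface E-selectin measured by ELISA 24 h after dosing. Change in either direction versus DMSO, with SRB total-protein staining in parallel cultures for cytotoxicity.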

[8] = read-out: Interleukin-8 (IL8), CXCL8 (gene 3576); assay: BSK_LPS_IL8: BioMAP Diversity Plus: LPS Assay for Interleukin-8 (IL8) Biomarker Activity (AID 2283078); settings: primary human HUVEC with PBMC; actives raise or lower the signal
Procedure, shortened: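 Human umbilical vein endothelial cells co-cultured with PBMC, LPS-stimulated, exposed to compound for 24 h. IL-8 quantified by ELISA; fitted in both directions against DMSO, with SRB total-protein staining of parallel cultures for cytotoxicity.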

[9] = BSK_LPS_SRB: Viability Assessment in the BioMAP Diversity Plus: LPS Assay (AID 2283079); settings: primary human HUVEC with PBMC;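 also: total protein by sulforhodamine B absorbance as a cytotoxicity measure; measured one day after compound addition; fitted in both directions against DMSO so loss or gain of signal counts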
Procedure, shortened: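 Co-culture of human umbilical vein endothelial cells and PBMC, read 24 h after dosing. Total protein by 0.1% SRB staining after 10% TCA fixation, absorbance at 560 nm; bidirectional fit against DMSO.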

[10] = read-out: Interleukin-1 alpha (IL1a), IL1A (gene 3552); assay: BSK_LPS_IL1a: BioMAP Diversity Plus: LPS Assay for Interleukin-1 alpha (IL1a) Biomarker Activity (AID 2283080); settings: primary human HUVEC with PBMC; actives raise or lower the signal
Procedure, shortened: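 Human umbilical vein endothelial cells co-cultured with PBMC and stimulated with LPS; IL-1a measured by ELISA 24 h after dosing. Bidirectional fitting against DMSO; cytotoxicity checked by SRB staining in parallel cultures.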

[11] = BSK_LPS_PGE2: BioMAP Diversity Plus: LPS Assay for Prostaglandin E2 (PGE2) Biomarker Activity (AID 2283082); settings: primary human HUVEC with PBMC; actives raise or lower the signal;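 as to AC50: secreted prostaglandin E2 measured by ELISA in LPS-stimulated co-culture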
Procedure, shortened: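 HUVEC plus human PBMC co-culture stimulated with LPS; secreted PGE2 quantified by ELISA 24 h after chemical dosing. Activity fitted bidirectionally against DMSO baseline; parallel SRB staining (0.1% SRB after 10% TCA fixation, 560 nm) flags overt cytotoxicity.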

[12] = read-out: Macrophage colony-stimulating factor (MCSF), CSF1 (gene 1435); assay: BSK_LPS_MCSF: BioMAP Diversity Plus: LPS Assay for Macrophage colony-stimulating factor (MCSF) Biomarker Activity (AID 2283083); settings: primary human HUVEC with PBMC; actives raise or lower the signal
Procedure, shortened: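 HUVEC–PBMC co-culture, M-CSF measured by ELISA 24 h after chemical dosing. Fitted in both directions relative to DMSO as negative control; overt cytotoxicity assessed by SRB total-protein staining in parallel cultures.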

[13] = read-out: Tumor necrosis factor (Homo sapiens) (UniProt P01375); assay: BSK_LPS_TNFa: BioMAP Diversity Plus: LPS Assay for Tumour Necrosis Factor alpha (TNFa) Biomarker Activity (AID 2283085); settings: primary human HUVEC with PBMC; actives raise or lower the signal
Procedure, shortened: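 Human umbilical vein endothelial cells co-cultured with PBMC and stimulated with LPS. TNFa was measured by ELISA 24 h after chemical dosing, fitted bidirectionally relative to DMSO.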

[14] = read-out: Vascular cell adhesion molecule 1 (VCAM1), VCAM1 (gene 7412); assay: BSK_LPS_VCAM1: BioMAP Diversity Plus: LPS Assay for Vascular cell adhesion molecule 1 (VCAM1) Biomarker Activity (AID 2283086); settings: primary human HUVEC with PBMC; actives raise or lower the signal
Procedure, shortened: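 Human umbilical vein endothelial cells co-cultured with PBMC and stimulated with LPS; VCAM-1 measured by ELISA 24 h after dosing. Bidirectional curve fitting against DMSO baseline; cytotoxicity tracked in parallel by SRB total-protein staining.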

CD38, CD38 (gene 952) = assay: BSK_SAg_CD38: BioMAP Diversity Plus: SAg Assay for CD38 Biomarker Activity (AID 2283087); settings: primary human HUVEC with PBMC; actives raise or lower the signal
Procedure, shortened: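 Human HUVEC plus PBMC co-culture stimulated with superantigen; CD38 measured by ELISA 24 h after chemical dosing. Fluorescence read-out, bidirectional fit against DMSO; cytotoxicity tracked in parallel by SRB and Alamar Blue.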

CD40, CD40 (gene 958) [15] = assay: BSK_SAg_CD40: BioMAP Diversity Plus: SAg Assay for CD40 Biomarker Activity (AID 2283088); settings: primary human HUVEC with PBMC; actives raise or lower the signal
Procedure, shortened: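 HUVEC plus PBMC co-culture, superantigen-activated, with CD40 read by ELISA 24 h after dosing. Curves fitted in both directions against DMSO. Overt cytotoxicity checked by parallel SRB total-protein staining.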

CD69, CD69 (gene 969) = assay: BSK_SAg_CD69: BioMAP Diversity Plus: SAg Assay for CD69 Biomarker Activity (AID 2283089); settings: primary human HUVEC with PBMC; actives raise or lower the signal;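 as to AC50: cell surface CD69 protein quantified by ELISA with fluorescence detection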
Procedure, shortened: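 HUVEC co-cultured with PBMC were dosed with chemical, and CD69 was measured by ELISA with fluorescence read-out 24 h later. Bidirectional curve fitting used DMSO as negative control and activity baseline.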

[16] = read-out: Monocyte Chemoattractant Protein-1 (MCP1), CCL2 (gene 6347); assay: BSK_SAg_MCP1: BioMAP Diversity Plus: SAg Assay for Monocyte Chemoattractant Protein-1 (MCP1) Biomarker Activity (AID 2283090); settings: primary human HUVEC with PBMC; actives raise or lower the signal
Procedure, shortened: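 MCP-1 levels in the endothelial–PBMC SAg co-culture were quantified by ELISA at 24 h post-dosing; both increases and decreases versus DMSO scored. Cytotoxicity monitored by SRB total protein in parallel cultures.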

[17] = read-out: Tissue Factor, F3 (gene 2152); assay: BSK_LPS_TissueFactor: BioMAP Diversity Plus: LPS Assay for Tissue Factor Biomarker Activity (AID 2283084); settings: primary human HUVEC with PBMC; actives raise or lower the signal
Procedure, shortened: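 Human umbilical vein endothelial cells co-cultured with PBMC were dosed with compound. Cell-surface CD142 was measured by ELISA 24 h later. Activity was fitted bidirectionally against DMSO, with SRB total-protein staining in parallel cultures for cytotoxicity.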

Measured: AC50

Sequence of E-selectin (Homo sapiens) (P16581 whole entry, looked up): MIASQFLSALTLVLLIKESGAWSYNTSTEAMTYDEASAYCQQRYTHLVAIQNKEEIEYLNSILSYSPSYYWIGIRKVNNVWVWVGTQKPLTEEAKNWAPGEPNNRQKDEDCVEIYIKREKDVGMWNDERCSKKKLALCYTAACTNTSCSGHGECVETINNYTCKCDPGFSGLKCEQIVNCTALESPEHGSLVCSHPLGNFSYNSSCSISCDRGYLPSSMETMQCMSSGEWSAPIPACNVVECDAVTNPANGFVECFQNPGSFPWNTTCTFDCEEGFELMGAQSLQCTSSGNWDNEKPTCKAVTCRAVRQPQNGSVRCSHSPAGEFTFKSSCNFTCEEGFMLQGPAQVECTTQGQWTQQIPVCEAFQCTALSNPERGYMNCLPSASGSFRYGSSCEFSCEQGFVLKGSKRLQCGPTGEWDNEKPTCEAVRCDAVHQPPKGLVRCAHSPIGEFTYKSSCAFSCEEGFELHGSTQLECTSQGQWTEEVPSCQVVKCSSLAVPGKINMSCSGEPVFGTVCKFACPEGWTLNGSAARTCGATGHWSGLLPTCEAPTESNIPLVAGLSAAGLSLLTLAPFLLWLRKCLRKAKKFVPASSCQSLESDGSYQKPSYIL
Sequence of Tumor necrosis factor (Homo sapiens) (P01375 whole entry, looked up): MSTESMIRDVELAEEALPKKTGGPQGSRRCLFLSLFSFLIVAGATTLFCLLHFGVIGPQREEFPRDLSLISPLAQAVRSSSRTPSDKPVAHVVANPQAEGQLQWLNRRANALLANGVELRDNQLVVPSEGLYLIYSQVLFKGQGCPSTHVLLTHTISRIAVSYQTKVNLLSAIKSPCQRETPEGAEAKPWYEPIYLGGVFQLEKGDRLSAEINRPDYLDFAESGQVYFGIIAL

CN1C(=O)N(c2ccccc2Br)Cc2cnc(Nc3ccc4c(c3)OCC(CO)O4)nc21 (stereo not drawn)
active: [1] 13.7 µM | [2] 15.3 µM | [3] 31 µM | [4] 6.07 µM | [5] 12.4 µM | CD40, CD40 (gene 958) [6] 7.42 µM | [7] 7.07 µM | [8] 6.07 µM | [9] 4.68 µM | [10] 9.1 µM | [11] 3.63 µM | [12] 9.88 µM | [13] 3.14 µM | [14] 7.92 µM | CD38, CD38 (gene 952) 2.36 µM | CD40, CD40 (gene 958) [15] 2.19 µM | CD69, CD69 (gene 969) 2.08 µM | [16] 1.9 µM

O=C1c2ccccc2C(=O)N1CCc1noc(-c2ccc(CN3CCCCCC3)s2)n1
not listed: CD38, CD38 (gene 952)
inactive: all other assays above

O=C1CCC(C2CCCCC2)CC1
active: [3] 29.6 µM | [4] 31.8 µM
not listed: [5] | CD38, CD38 (gene 952)
inactive: all other assays above
